# Test results published in article PMC7862700, “An all-to-all approach to the identification of sequence-specific readers for epigenetic DNA modifications on cytosine”.
# How the values were obtained:
# Assay in all cases: DAPPL (digital affinity profiling via proximity ligation, sequencing); 10 mM Tris-HCl pH 7.5, 50 mM NaCl, 1 mM DTT, 4% glycerol, room temperature, 30 min; GST-TFs on glutathione beads, 16-mer random dsDNA library, 0.1% formaldehyde crosslink after washing; high values mean tight binding
# FLI1 = target: T1, FLI1 (Homo sapiens, UniProt Q01543 1-452); details: protein: recombinant; tags: N-terminal GST; dsDNA, one strand shown
# T1 sequence: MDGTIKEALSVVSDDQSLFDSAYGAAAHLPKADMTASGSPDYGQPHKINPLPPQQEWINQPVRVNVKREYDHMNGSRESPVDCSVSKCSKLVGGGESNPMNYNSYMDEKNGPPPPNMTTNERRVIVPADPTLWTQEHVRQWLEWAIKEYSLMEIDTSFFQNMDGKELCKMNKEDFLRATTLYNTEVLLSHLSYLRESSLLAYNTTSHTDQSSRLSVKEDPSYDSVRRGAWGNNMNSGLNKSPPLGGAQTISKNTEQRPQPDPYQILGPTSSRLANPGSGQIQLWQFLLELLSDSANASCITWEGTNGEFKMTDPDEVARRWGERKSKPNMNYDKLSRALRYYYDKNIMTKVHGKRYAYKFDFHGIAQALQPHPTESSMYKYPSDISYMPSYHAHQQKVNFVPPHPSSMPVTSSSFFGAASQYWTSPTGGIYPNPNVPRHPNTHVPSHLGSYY
# How it was run: (§1)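 In yeast, human transcription factors were expressed with a GST fusion, then pulled down on glutathione beads and given DNA barcodes. Pooled with a tag-only sample, they were exposed to 200 nmole of a 16-mer random double-stranded DNA library (Tris/NaCl/DTT/glycerol buffer, room temperature, 30 min), washed, crosslinked with 0.1% formaldehyde, proximity-ligated using BsaI/T4 ligase for 1 h at 37 °C, PCR-amplified and read on an Illumina NextSeq500. Each hexamer's frequency of reads for a factor, divided by the matching frequency for the tag-only sample, gives the binding signal.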
# ELK1 = target: T2, ELK1 (Homo sapiens, UniProt P19419 1-428); details: protein: recombinant; tags: N-terminal GST; dsDNA, one strand shown
# T2 sequence: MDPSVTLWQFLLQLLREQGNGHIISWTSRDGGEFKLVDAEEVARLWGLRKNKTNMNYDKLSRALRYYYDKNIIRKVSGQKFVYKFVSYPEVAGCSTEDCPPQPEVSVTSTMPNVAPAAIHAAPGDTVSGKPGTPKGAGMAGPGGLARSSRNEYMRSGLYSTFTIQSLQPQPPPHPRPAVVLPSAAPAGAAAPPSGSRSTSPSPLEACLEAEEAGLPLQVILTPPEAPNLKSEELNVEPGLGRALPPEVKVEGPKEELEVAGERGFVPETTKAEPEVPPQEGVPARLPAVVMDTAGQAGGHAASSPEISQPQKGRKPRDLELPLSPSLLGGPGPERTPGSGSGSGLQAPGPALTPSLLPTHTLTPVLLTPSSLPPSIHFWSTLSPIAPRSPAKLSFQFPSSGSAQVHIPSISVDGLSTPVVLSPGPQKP
# How it was run: as §1
# GABPA = target: T3, GABPA (Homo sapiens, UniProt Q06546 1-454); details: protein: recombinant; tags: N-terminal GST; dsDNA, one strand shown
# T3 sequence: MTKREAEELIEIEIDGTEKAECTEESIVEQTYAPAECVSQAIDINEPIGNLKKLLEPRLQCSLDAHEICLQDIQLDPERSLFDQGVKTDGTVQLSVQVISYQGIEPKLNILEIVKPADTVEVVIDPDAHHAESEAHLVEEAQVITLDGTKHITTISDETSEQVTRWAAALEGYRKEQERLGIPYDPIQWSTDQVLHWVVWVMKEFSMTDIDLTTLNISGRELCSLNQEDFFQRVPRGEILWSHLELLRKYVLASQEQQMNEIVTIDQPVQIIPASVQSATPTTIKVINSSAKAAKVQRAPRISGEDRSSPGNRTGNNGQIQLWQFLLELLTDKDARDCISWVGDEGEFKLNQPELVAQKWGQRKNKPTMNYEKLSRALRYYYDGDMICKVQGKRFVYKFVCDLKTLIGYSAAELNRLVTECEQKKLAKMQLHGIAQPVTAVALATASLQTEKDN
# How it was run: as §1
# ERG = target: T4, ERG (Homo sapiens, UniProt P11308 1-479); details: protein: recombinant; tags: N-terminal GST; dsDNA, one strand shown
# T4 sequence: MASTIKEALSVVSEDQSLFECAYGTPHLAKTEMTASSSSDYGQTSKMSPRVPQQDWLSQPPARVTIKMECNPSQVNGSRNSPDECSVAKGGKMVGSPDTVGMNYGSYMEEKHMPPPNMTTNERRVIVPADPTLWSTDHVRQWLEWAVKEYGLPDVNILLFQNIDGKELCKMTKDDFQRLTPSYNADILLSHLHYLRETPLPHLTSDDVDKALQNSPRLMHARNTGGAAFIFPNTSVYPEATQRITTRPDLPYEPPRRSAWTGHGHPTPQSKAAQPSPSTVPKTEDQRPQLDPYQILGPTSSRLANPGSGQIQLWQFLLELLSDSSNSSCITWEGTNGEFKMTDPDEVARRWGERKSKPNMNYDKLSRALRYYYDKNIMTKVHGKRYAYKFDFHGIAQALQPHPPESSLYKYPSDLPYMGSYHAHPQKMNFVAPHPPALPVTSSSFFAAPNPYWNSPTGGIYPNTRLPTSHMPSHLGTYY
# How it was run: as §1
# ELF1 = ELF1 (Homo sapiens, UniProt P32519 1-619); details: protein: recombinant; tags: N-terminal GST; dsDNA, one strand shown
# How it was run: as §1
# EHF = target: T5, EHF (Homo sapiens, UniProt Q9NZC4 1-300); details: protein: recombinant; tags: N-terminal GST; dsDNA, one strand shown
# T5 sequence: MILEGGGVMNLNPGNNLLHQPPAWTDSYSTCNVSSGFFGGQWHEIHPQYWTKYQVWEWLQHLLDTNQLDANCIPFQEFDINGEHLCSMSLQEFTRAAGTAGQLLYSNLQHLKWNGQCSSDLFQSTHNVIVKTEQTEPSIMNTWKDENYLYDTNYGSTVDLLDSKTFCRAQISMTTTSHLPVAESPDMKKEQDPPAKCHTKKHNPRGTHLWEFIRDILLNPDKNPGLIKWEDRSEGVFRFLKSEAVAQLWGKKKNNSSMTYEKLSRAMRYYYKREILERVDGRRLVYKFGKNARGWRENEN
# How it was run: as §1
# SPI1 = SPI1 (Homo sapiens, UniProt P17947 1-270); details: protein: recombinant; tags: N-terminal GST; dsDNA, one strand shown
# How it was run: as §1
# SPIB = SPIB (Homo sapiens, UniProt Q01892 1-262); details: protein: recombinant; tags: N-terminal GST; dsDNA, one strand shown
# How it was run: as §1
# ELK3 = target: T6, ELK3 (Homo sapiens, UniProt P41970 1-407); details: protein: recombinant; tags: N-terminal GST; dsDNA, one strand shown
# T6 sequence: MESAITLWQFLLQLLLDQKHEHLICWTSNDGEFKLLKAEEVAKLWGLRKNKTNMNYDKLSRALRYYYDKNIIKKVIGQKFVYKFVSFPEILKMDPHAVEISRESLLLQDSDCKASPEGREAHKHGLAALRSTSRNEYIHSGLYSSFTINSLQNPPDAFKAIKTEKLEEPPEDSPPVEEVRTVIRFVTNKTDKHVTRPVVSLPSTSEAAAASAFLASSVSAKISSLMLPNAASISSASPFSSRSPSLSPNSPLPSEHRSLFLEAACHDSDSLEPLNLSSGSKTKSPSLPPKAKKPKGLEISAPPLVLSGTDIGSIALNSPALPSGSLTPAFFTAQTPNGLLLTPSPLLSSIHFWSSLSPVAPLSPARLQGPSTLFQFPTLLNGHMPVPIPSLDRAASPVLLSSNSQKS
# How it was run: as §1
# FEV = target: T7, FEV (Homo sapiens, UniProt Q99581 1-238); details: protein: recombinant; tags: N-terminal GST; dsDNA, one strand shown
# T7 sequence: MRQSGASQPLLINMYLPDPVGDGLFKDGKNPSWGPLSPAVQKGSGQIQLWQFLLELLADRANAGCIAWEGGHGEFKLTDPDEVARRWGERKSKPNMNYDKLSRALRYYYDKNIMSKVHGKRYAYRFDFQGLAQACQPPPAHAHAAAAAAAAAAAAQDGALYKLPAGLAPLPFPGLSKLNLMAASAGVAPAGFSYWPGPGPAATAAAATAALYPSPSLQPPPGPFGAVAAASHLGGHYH
# How it was run: as §1
# ETV5 = ETV5 (Homo sapiens, UniProt P41161 1-510); details: protein: recombinant; tags: N-terminal GST; dsDNA, one strand shown
# How it was run: as §1
# HSF1 = HSF1 (Homo sapiens, UniProt Q00613 1-529); details: protein: recombinant; tags: N-terminal GST; chain copies: 3; dsDNA, one strand shown
# How it was run: as §1
# SPIC = target: T8, SPIC (Homo sapiens, UniProt Q8N5J4 1-248); details: protein: recombinant; tags: N-terminal GST; dsDNA, one strand shown
# T8 sequence: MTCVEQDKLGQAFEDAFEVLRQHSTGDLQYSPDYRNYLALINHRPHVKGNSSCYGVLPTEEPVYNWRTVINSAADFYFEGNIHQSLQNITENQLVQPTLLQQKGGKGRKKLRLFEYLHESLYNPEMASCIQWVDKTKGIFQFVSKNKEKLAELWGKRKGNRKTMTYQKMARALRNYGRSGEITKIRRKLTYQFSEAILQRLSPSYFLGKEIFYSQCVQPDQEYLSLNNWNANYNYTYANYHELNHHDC
# How it was run: as §1
# ELF4 = ELF4 (Homo sapiens, UniProt Q99607 1-663); details: protein: recombinant; tags: N-terminal GST; dsDNA, one strand shown
# How it was run: as §1
# ELK4 = target: T9, ELK4 (Homo sapiens, UniProt P28324-2 1-405); details: protein: recombinant; tags: N-terminal GST; dsDNA, one strand shown
# T9 sequence: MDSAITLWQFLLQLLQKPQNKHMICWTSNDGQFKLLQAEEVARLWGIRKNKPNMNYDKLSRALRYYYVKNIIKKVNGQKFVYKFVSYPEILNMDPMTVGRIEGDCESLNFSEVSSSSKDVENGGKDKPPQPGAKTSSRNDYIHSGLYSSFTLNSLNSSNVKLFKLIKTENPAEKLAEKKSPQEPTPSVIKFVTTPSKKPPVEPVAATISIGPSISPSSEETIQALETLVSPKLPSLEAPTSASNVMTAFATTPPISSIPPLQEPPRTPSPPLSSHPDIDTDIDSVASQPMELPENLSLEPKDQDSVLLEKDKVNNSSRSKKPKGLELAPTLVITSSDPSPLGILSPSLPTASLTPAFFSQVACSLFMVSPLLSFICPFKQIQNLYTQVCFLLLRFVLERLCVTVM
# How it was run: as §1
# ETV2 = target: T10, ETV2 (Homo sapiens, UniProt O00321 1-342); details: protein: recombinant; tags: N-terminal GST; dsDNA, one strand shown
# T10 sequence: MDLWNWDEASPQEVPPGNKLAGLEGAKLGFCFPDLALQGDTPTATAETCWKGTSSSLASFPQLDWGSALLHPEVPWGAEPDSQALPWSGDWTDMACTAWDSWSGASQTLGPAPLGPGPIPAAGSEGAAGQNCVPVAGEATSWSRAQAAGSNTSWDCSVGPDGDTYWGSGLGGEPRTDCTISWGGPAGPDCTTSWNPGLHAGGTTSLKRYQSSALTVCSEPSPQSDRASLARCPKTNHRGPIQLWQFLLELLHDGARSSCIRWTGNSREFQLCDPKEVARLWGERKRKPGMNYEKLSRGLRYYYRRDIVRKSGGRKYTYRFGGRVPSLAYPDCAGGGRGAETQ
# How it was run: as §1
# ELF3 = target: T11, ELF3 (Homo sapiens, UniProt P78545 1-371); details: protein: recombinant; tags: N-terminal GST; dsDNA, one strand shown
# T11 sequence: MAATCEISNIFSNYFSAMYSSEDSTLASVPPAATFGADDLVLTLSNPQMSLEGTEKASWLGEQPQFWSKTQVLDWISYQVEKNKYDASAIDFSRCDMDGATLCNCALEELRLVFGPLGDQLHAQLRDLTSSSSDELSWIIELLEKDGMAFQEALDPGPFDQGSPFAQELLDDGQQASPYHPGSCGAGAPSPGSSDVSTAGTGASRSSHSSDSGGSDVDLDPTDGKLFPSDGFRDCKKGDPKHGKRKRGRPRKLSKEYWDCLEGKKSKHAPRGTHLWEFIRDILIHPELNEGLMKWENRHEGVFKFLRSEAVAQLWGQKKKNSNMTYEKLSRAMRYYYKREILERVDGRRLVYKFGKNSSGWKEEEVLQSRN
# How it was run: as §1
# ETV1 = ETV1 (Homo sapiens, UniProt P50549 1-477); details: protein: recombinant; tags: N-terminal GST; dsDNA, one strand shown
# How it was run: as §1
# Sequence of ELF4 (Q99607 whole entry): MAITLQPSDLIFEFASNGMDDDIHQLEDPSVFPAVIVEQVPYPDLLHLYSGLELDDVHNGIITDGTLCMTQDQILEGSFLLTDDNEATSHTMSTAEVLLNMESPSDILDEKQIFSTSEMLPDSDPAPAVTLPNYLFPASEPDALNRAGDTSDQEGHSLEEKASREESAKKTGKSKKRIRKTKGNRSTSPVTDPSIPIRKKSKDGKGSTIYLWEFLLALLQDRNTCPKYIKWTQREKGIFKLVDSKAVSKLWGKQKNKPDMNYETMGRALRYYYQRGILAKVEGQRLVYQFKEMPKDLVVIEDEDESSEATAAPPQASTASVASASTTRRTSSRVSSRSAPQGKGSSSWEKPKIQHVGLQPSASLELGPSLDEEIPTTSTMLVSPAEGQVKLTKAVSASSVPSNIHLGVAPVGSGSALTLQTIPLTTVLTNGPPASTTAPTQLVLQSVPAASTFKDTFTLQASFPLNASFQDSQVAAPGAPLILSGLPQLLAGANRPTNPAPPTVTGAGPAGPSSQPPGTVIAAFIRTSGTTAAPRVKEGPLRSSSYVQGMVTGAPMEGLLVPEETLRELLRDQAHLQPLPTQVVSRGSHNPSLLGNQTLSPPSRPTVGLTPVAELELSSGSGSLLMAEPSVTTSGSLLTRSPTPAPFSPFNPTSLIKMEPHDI
# Sequence of HSF1 (Q00613 whole entry): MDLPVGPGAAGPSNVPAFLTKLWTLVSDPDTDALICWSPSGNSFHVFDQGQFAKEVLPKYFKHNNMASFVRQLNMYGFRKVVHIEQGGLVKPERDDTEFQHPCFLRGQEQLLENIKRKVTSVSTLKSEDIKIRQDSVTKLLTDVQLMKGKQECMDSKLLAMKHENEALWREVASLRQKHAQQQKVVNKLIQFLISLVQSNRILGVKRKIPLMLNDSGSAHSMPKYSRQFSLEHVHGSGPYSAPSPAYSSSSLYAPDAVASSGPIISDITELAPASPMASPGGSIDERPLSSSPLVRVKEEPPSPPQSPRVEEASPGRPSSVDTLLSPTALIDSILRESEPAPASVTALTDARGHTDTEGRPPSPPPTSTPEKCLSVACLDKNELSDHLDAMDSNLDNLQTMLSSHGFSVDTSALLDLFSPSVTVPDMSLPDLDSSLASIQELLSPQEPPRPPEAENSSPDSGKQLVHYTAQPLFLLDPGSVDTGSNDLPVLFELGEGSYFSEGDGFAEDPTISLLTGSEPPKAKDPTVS
# Sequence of ETV1 (P50549 whole entry): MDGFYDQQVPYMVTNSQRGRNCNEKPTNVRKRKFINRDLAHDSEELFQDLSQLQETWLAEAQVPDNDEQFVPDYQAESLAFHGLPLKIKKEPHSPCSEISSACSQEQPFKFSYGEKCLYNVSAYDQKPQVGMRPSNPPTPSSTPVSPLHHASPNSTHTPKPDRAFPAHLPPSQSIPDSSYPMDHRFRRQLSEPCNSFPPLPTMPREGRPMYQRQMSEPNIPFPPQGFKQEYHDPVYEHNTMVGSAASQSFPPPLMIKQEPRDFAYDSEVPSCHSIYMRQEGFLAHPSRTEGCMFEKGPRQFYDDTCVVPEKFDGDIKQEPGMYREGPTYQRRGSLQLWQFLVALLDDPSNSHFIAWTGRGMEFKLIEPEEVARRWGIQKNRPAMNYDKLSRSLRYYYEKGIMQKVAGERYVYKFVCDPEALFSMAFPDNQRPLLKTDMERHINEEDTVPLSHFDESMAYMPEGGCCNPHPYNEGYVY
# Sequence of SPIB (Q01892 whole entry): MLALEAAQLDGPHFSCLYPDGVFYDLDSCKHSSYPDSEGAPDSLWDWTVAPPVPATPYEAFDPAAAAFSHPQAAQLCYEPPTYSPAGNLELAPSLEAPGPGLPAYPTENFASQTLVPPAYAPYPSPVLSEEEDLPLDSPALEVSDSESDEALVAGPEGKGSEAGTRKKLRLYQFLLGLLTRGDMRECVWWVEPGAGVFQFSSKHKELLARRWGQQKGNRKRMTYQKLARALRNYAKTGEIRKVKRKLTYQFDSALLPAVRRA
# Sequence of ETV5 (P41161 whole entry): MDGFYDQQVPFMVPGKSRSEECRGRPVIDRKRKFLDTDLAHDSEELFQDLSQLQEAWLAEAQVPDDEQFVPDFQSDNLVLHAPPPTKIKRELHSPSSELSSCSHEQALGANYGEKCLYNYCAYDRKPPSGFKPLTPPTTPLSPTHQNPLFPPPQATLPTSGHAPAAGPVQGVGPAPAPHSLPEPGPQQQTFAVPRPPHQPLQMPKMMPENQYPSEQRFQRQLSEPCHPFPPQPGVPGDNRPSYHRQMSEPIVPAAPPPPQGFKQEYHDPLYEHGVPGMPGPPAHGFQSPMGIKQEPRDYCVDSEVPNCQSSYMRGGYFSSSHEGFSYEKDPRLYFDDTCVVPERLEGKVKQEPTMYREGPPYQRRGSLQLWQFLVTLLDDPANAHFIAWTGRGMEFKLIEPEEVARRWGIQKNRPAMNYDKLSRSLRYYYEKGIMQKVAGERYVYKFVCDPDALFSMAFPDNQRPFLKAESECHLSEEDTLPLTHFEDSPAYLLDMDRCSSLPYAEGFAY
# Sequence of ELF1 (P32519 whole entry): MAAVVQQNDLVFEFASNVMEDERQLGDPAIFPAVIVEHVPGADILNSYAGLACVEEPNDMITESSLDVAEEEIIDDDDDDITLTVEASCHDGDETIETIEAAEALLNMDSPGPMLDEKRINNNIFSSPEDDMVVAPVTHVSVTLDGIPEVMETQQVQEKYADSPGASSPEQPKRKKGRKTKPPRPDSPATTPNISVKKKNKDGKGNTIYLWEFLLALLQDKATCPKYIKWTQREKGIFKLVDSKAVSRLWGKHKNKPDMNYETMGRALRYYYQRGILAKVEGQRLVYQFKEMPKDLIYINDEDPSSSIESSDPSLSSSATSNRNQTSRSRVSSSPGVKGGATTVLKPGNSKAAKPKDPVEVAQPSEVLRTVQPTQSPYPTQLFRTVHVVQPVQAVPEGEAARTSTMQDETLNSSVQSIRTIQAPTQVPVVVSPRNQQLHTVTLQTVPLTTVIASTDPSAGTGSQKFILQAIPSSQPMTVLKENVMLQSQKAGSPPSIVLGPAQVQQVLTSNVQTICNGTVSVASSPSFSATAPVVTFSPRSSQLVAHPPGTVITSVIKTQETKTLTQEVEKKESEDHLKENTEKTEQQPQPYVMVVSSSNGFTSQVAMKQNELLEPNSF
sequence,measurement,setting,value
ATGTCC,binding signal,FLI1,"1.56 fold enrichment (6-mer frequency, TF over GST control)"
same,binding signal,ELK1,"1.53 fold enrichment (6-mer frequency, TF over GST control)"
same,binding signal,GABPA,"1.54 fold enrichment (6-mer frequency, TF over GST control)"
same,binding signal,ERG,"1.75 fold enrichment (6-mer frequency, TF over GST control)"
same,binding signal,ELF1,"1.58 fold enrichment (6-mer frequency, TF over GST control)"
same,binding signal,EHF,"1.54 fold enrichment (6-mer frequency, TF over GST control)"
same,binding signal,SPI1,"1.35 fold enrichment (6-mer frequency, TF over GST control)"
same,binding signal,SPIB,"1.55 fold enrichment (6-mer frequency, TF over GST control)"
same,binding signal,ELK3,"1.75 fold enrichment (6-mer frequency, TF over GST control)"
same,binding signal,FEV,"1.84 fold enrichment (6-mer frequency, TF over GST control)"
same,binding signal,ETV5,"1.62 fold enrichment (6-mer frequency, TF over GST control)"
same,binding signal,HSF1,"1.03 fold enrichment (6-mer frequency, TF over GST control)"
same,binding signal,SPIC,"1.54 fold enrichment (6-mer frequency, TF over GST control)"
same,binding signal,ELF4,"1.51 fold enrichment (6-mer frequency, TF over GST control)"
same,binding signal,ELK4,"1.57 fold enrichment (6-mer frequency, TF over GST control)"
same,binding signal,ETV2,"1.77 fold enrichment (6-mer frequency, TF over GST control)"
same,binding signal,ELF3,"1.85 fold enrichment (6-mer frequency, TF over GST control)"
same,binding signal,ETV1,"1.66 fold enrichment (6-mer frequency, TF over GST control)"
